Reference: PubChem BioAssay (NCI)
Several values for one entry are separate records, joined by “and”; a condition that tells them apart may be missing. Equal entries are not always repeated. This is part of a sample that, as a whole, favours compounds with a hit. Of some 83,000 tested, about 20% had one in any assay.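 A percent growth of 40 corresponds to 60% growth inhibition; 0 means no net growth; -100 means all cells died. Active threshold: below 10.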 Activity calls are given as the source filed them.

tested on: BT-549 breast; assay: NCI-60 one-dose screen, 48 h (100 = growth as untreated, 0 = no growth, -100 = all killed); details: 10 µM
Method: Growth inhibition of the BT-549 human tumor cell line is measured as a screen for anti-cancer activity. Cells are grown in 96 well plates and exposed to the test compound for 48 hours. Compounds are tested at a single concentration, which is 10^-5 M for most compounds. The reported endpoint is percent growth (GI% or GIPRCNT), where numbers from 0 - 100% represent growth inhibition, and numbers from -100% - 0 represent cell death. For example, a value of 40 represents 60% growth inhibition. A value of 0 means no net growth occurred over the course of the experiment. A value of -40 indicates 40% of cells at the beginning of the experiment died by the end of the experiment. A value of -100 means all cells are dead at the end of the experiment.
NCI-60 Human Tumor Cell Lines Screen was performed using the standard one-dose NCI protocol, which is described in more detail at https://dtp.cancer.gov/discovery_development/nci-60/default.htm.
Compounds with GIPRCNT values below 10 were considered active. Activity score was based on GIPRCNT using the following formula: […]
Score is 0 for GIPRCNT values of 100 or above, 50 for GIPRCNT values of 0, and 100 for GIPRCNT values of -100.

How did the growth turn out when `CC(C)(C)c1cc(NC(=O)Cc2ccc(-c3cnc4cc(-c5cnn(CCN6CCOCC6)c5)ccc4n3)cc2)no1` was run?
Its growth is 22% (inactive).

same assay, conditions: 10 µM unless noted

For `NC(=O)c1ccccc1OCC(O)CO` (stereo unspecified), which growth is on record?
Its growth is 109% (inactive).

Which growth does the source give for `CC(=O)Nc1ccc(O)cc1` here?
Its growth is 94.3% (inactive) and 78.1% (inactive) and 101% (inactive).

For `Cc1cc(C)c(N)c(Br)c1`, which growth is on record?
Its growth is 108% (inactive) and 88.8% (inactive).

`COc1ccc2cc3[n+](cc2c1OC)CCc1cc2c(cc1-3)OCO2` was tested. Which growth did it give?
The growth was 28.8% (inactive) and 32.3% (inactive).

`COc1cc(C(=O)N/N=C/c2ccc(N(C)C)cc2)cc(OC)c1OC` was tested. Which growth did it give?
The growth was -2.93% (active).

For `Clc1ccc(NC(Nc2ccc(Cl)cc2)C(Cl)(Cl)Cl)cc1`, which growth is on record?
Its growth is 69.3% (inactive) and 85.8% (inactive).

Which growth does the source give for `O=C(Nc1cccc(-n2ccc3c(NC(=O)c4ccccc4)nccc32)c1)c1ccc(Cl)c(C(F)(F)F)c1` here?
Its growth is -75.1% (active) and 76.7% (inactive).

How did the growth turn out when `O=C(Oc1cccc(OC(=O)c2ccccc2)c1)c1ccccc1` was run?
Its growth is 112% (inactive) and 90.8% (inactive).

Which growth does the source give for `OCCN1CCN(CCCN2c3ccccc3Sc3ccc(Cl)cc32)CC1` here?
The growth was 59.1% (inactive) and 74.7% (inactive).

For `CCN1CCN(CCNc2nccc(-c3c(-c4cccc(O)c4)nc4sccn34)n2)S1(=O)=O`, which growth is on record?
Its growth is 72% (inactive) and 83.8% (inactive).

`CO/N=C/C=C\C(=O)N/C=C/C[C@H]1/C=C/[C@H](O)/C=C\C=C\c2cccc(O)c2C(=O)O1` was tested. Which growth did it give?
The growth was 31.6% (inactive) and 46.9% (inactive).

`CC1=CCC2CC1C2(C)C` (stereo unspecified) was tested. Which growth did it give?
Its growth is 71.6% (inactive) and 68.8% (inactive).

How did the growth turn out when `CCc1c(CC(=O)O)c2cc(C)ccc2n1Cc1ccc(Cl)cc1` was run?
The growth was 94% (inactive) and 183% (inactive).

`CCOC(=O)C(CNc1ccccc1)C(=O)OCC` was tested. Which growth did it give?
The growth was 104% (inactive).

Which growth does the source give for `NC(=O)C1CC2C=CC1C2` (stereo unspecified) here?
Its growth is 93% (inactive) and 112% (inactive).

How did the growth turn out when `COc1cc(NS(C)(=O)=O)ccc1Nc1c2ccccc2nc2c(C)cccc12` was run?
Its growth is 3.76% (active) and 4.61% (active).

For `CN(C)CCCNC1=C(Cl)C(=O)c2ccccc2C1=O`, which growth is on record?
Its growth is 96.8% (inactive) and 93% (inactive).

`Nc1ccc(N=Nc2ccc(S(=O)(=O)O)cc2)cc1S(=O)(=O)O` was tested. Which growth did it give?
The growth was 120% (inactive) and 148% (inactive).

How did the growth turn out when `CC(=O)NC(Cc1ccccc1)C(=O)Oc1ccc2ccccc2c1` (stereo unspecified) was run?
The growth was 110% (inactive).

Which growth does the source give for `COc1ccc2nc(Cl)cc(C)c2c1` here?
Its growth is 130% (inactive) and 92% (inactive).

Which growth does the source give for `OC(CSc1ccccc1)CN1CCN(c2cccc(Cl)c2)CC1` (stereo unspecified) here?
The growth was 97.7% (inactive).

Which growth does the source give for `CC(C)Oc1ccc2cc(-c3nn(CC4CCNCC4)c4ncnc(N)c34)ccc2c1` here?
Its growth is 73.2% (inactive) and -5.14% (active).

With `CC(C)CNC(=O)c1ccccc1C(=O)NC1(C(=O)NCC(C)C)CCCC1` as the compound, how does the growth read?
Its growth is 122% (inactive) and 115% (inactive).

With `Cc1ccc(S(=O)(=O)Nc2nc3ccccc3nc2Nc2ccc3nsnc3c2)cc1` as the compound, how does the growth read?
The growth was 37% (inactive) and 51.5% (inactive).

`Cc1cc(-c2ccc(NS(=O)(=O)c3ccccc3)c(C)c2)ccc1NS(=O)(=O)c1ccccc1` was tested. Which growth did it give?
Its growth is 79.7% (inactive).

With `CCOC(=O)c1c(C)oc(C)c(C(=O)OCC)c1=O` as the compound, how does the growth read?
Its growth is 79.4% (inactive) and 100% (inactive).

With `O=C(CCl)c1ccc2c(c1)Nc1ccccc1S2` as the compound, how does the growth read?
The growth was 74% (inactive) and 76.1% (inactive).

Which growth does the source give for `OCc1ccccn1` here?
Its growth is 103% (inactive).

`O=C(O)CSCc1nc2ccccc2[nH]1` was tested. Which growth did it give?
Its growth is 108% (inactive).

How did the growth turn out when `CCN(CC)CCOc1ccc2c(c1)C(=O)c1cc(OCCN(CC)CC)ccc1-2` was run?
The growth was 96% (inactive) and 76.3% (inactive).

For `CCN(CC)CCOc1ccc(/C=N/Nc2nc3c([nH]2)c(=O)n(C)c(=O)n3C)cc1`, which growth is on record?
Its growth is 105% (inactive) and 96.1% (inactive).

How did the growth turn out when `CC(C)(C)c1ccc(O)c(CNC2CCCCC2)c1` was run?
The growth was 85.1% (inactive).

With `CN1C(=O)C(N=Nc2ccc([N+](=O)[O-])cc2)SC1=S` (stereo unspecified) as the compound, how does the growth read?
Its growth is 71% (inactive) and 67.8% (inactive).

Which growth does the source give for `Cn1cnc([N+](=O)[O-])c1Sc1ncnc2nc[nH]c12` here?
Its growth is 70.7% (inactive).

For `NCCSC(C[N+](=O)[O-])c1ccccc1Cl` (stereo unspecified), which growth is on record?
Its growth is 81.1% (inactive).

`O=C(O)C1(C(=O)O)CCC1.[NH2-].[NH2-].[Pt+2]` was tested. Which growth did it give?
The growth was 103% (inactive) and 106% (inactive).

Which growth does the source give for `CCN(CC)CCCC(CNc1ccnc2cc(Cl)ccc12)c1ccc(Cl)cc1` (stereo unspecified) here?
The growth was 10.4% (inactive) and -11.4% (active).

Which growth does the source give for `C[N+](C)(C)CN1C(=O)c2ccccc2C1=O` here?
Its growth is 98.6% (inactive).

How did the growth turn out when `CC(/C=N/N1C(=O)c2ccccc2C1=O)c1ccccc1` (stereo unspecified) was run?
The growth was 113% (inactive).

same assay, conditions: 30 µM

How did the growth turn out when `CC(C)(C)c1cc(NC(=O)Cc2ccc(-c3cnc4cc(-c5cnn(CCN6CCOCC6)c5)ccc4n3)cc2)no1` was run?
Its growth is 32.9% (inactive).
